Assay results reported in PubChem BioAssay (NCI).
Compounds without any hit were thinned out: in the full panel of roughly 79,000, 15% have a hit. Calls of active or inactive are those of the source. Rule as the data show it: active = growth inhibition above about 70%; inactive = the rest.

Assays:
[1] = NCI Yeast Anticancer Drug Screen. Data for the rad52 strain (AID 147);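 also: 0% = growth of vehicle-treated control cultures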; conditions: S. cerevisiae rad52 mutant growth inhibition, stronger effect = higher value
Method in brief: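 DNA repair-defective yeast; compound exposure; growth scored against vehicle controls.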

[2] = NCI Yeast Anticancer Drug Screen. Data for the wt1 strain (AID 149);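 also: 0% = growth of vehicle-treated wt1 cultures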; conditions: S. cerevisiae wt1 strain (SPY 50644) growth inhibition, stronger effect = higher value
Method in brief: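 The wt1 strain was treated with compounds, and growth was compared with vehicle-treated cultures to give inhibition.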

[3] = NCI Yeast Anticancer Drug Screen. Data for the rad50EPP+ strain (AID 151);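 also: 0% = growth of vehicle-treated control cultures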; conditions: S. cerevisiae rad50 mutant strain, stronger effect = higher value
Method in brief: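 rad50EPP+ yeast treated with test compounds. Readout: growth vs vehicle control.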

[4] = NCI Yeast Anticancer Drug Screen. Data for the mgt1 strain (AID 153); conditions: S. cerevisiae mgt1 mutant growth inhibition, stronger effect = higher value
Method in brief: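 Growth inhibition relative to vehicle controls was scored for the mgt1 yeast strain after compound exposure.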

[5] = NCI Yeast Anticancer Drug Screen. Data for the rad50 strain (AID 155);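 also: 0% = growth of vehicle-only cultures of the same strain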; conditions: S. cerevisiae rad50 strain growth inhibition, stronger effect = higher value
Method in brief: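 Cells are treated with compound, grown, and their growth is then scored against vehicle-only cultures of the same repair-deficient yeast strain.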

[6] = NCI Yeast Anticancer Drug Screen. Data for the mec2-1 strain (AID 157); conditions: S. cerevisiae mec2-1 strain, stronger effect = higher value
Method in brief: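 Growth inhibition is read against vehicle-treated controls after compound exposure of the mec2-1 yeast strain, which is defective in DNA damage repair or cell cycle control.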

[7] = NCI Yeast Anticancer Drug Screen. Data for the rad14 strain (AID 159);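 also: 0% = growth of vehicle-treated control cultures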; conditions: S. cerevisiae rad14 strain growth inhibition, stronger effect = higher value
Method in brief: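 Readout: yeast growth inhibition, referenced to vehicle-only cultures. Strain bears a defined alteration in DNA damage repair.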

[8] = NCI Yeast Anticancer Drug Screen. Data for the sgs1 mgt1 strain (AID 161);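 also: 0% = growth of cultures given vehicle only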; conditions: S. cerevisiae sgs1 mgt1 strain, stronger effect = higher value
Method in brief: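 Yeast cells carrying a defined DNA-repair defect were exposed to test compounds. Growth inhibition was measured relative to vehicle-treated controls.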

[9] = NCI Yeast Anticancer Drug Screen. Data for the CLN2oe strain (AID 163);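 also: 0% = growth of vehicle-only control cultures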; conditions: S. cerevisiae CLN2oe strain, stronger effect = higher value
Method in brief: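 Compound-treated yeast; growth vs vehicle ctrl = % inhibition. Genetically altered strain (cell-cycle control).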

[10] = NCI Yeast Anticancer Drug Screen. Data for the cln2 rad14 strain (AID 165);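 also: 0% = growth equal to vehicle treated cultures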; conditions: S. cerevisiae cln2 rad14 strain, stronger effect = higher value
Method in brief: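 Growth inhibition, relative to vehicle-treated controls, is the read-out. The test organism is a yeast strain with defined genetic alterations, cln2 rad14.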

[11] = NCI Yeast Anticancer Drug Screen. Data for the bub3 strain (AID 167); conditions: S. cerevisiae bub3 mutant strain, stronger effect = higher value
Method in brief: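 Part of a panel of yeast mutants defective in DNA damage repair or cell cycle regulation. Each strain is grown with compound, and inhibition is calculated relative to solvent-treated cultures.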

[12] = NCI Yeast Anticancer Drug Screen. Data for the mlh1 strain (AID 171);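 also: 0% = growth of vehicle-treated control cultures of the same strain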; conditions: S. cerevisiae mlh1 strain growth inhibition, stronger effect = higher value
Method in brief: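 Compounds are applied to a genetically altered yeast strain, and its growth is compared with that of vehicle-treated cultures to give percent inhibition.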

[13] = NCI Yeast Anticancer Drug Screen. Data for the sgs1 strain (AID 173);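 also: 0% = growth of vehicle-only control cultures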; conditions: S. cerevisiae sgs1 mutant, stronger effect = higher value
Method in brief: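 Compounds applied to genetically altered yeast; growth compared with vehicle-treated cultures to give % inhibition.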

[14] = NCI Yeast Anticancer Drug Screen. Data for the mlh1 rad18 strain (AID 175); conditions: S. cerevisiae mlh1 rad18 strain growth inhibition, stronger effect = higher value
Method in brief: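 Cells of a genetically altered yeast strain, deficient in DNA damage repair, were treated with compound. Their growth was then compared with that of vehicle-treated cultures to give inhibition.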

[15] = NCI Yeast Anticancer Drug Screen. Data for the rad18 strain (AID 177); conditions: S. cerevisiae rad18 mutant growth inhibition, stronger effect = higher value
Method in brief: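 Compounds are applied to a repair-deficient yeast strain, and growth is compared with that of vehicle-treated cultures to give percent inhibition.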

[16] = NCI Yeast Anticancer Drug Screen. Data for the wt2 strain (AID 169);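 also: 0% = growth of vehicle-treated yeast cultures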; conditions: S. cerevisiae wt2 strain growth inhibition, stronger effect = higher value
Method in brief: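 Compound exposure of yeast; growth compared with vehicle controls; inhibition reported.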

[17] = at 5.0 µM (retest, dose inferred, filed as 0.5)
[18] = at 50.0 µM (retest, dose inferred, filed as 5.0)

Measured: growth inhibition

Cc1cc(C)c(N2C(=O)CC(Sc3ccccc3N)C2=O)c(C)c1 (stereo not given)
inactive: [1]; at 1.2 µM -27% | [1]; at 3.7 µM -20% | [1]; at 11.0 µM -31% | [1]; at 33.0 µM -14% | [1]; at 100.0 µM -22% | [2]; at 1.2 µM -53% | [2]; at 3.7 µM -52% | [2]; at 11.0 µM -58% | [2]; at 33.0 µM -62% | [2]; at 100.0 µM -45% | [3]; at 1.2 µM -15% | [3]; at 3.7 µM -13% | [3]; at 11.0 µM -16% | [3]; at 33.0 µM -11% | [3]; at 100.0 µM 1% | [4]; at 1.2 µM -57% | [4]; at 3.7 µM -57% | [4]; at 11.0 µM -57% | [4]; at 33.0 µM -38% | [4]; at 100.0 µM -21% | [5]; at 1.2 µM -34% | [5]; at 3.7 µM -30% | [5]; [17] 37% | [5]; at 11.0 µM -33% | [5]; at 33.0 µM -42% | [5]; [18] 41% | [5]; at 50.0 µM 30.1% | [5]; at 100.0 µM -27% | [6]; at 1.2 µM -42% | [6]; at 3.7 µM -44% | [6]; [17] 45% | [6]; at 11.0 µM -45% | [6]; at 33.0 µM -36% | [6]; [18] 48% | [6]; at 50.0 µM 48.5% | [6]; at 100.0 µM -24% | [7]; at 1.2 µM -59% | [7]; at 3.7 µM -53% | [7]; at 11.0 µM -53% | [7]; at 33.0 µM -56% | [7]; at 100.0 µM -45% | [8]; [17] 0% | [8]; at 50.0 µM 42.9% | [9]; at 1.2 µM -16% | [9]; at 3.7 µM -11% | [9]; at 11.0 µM -2% | [9]; at 33.0 µM 14% | [9]; at 100.0 µM -2% | [10]; [17] 34% | [10]; at 50.0 µM 6.4% | [11]; at 1.2 µM -48% | [11]; at 3.7 µM -43% | [11]; [17] -26% | [11]; at 11.0 µM -51% | [11]; at 33.0 µM -48% | [11]; at 50.0 µM 51.6% | [11]; at 100.0 µM -51% | [12]; at 1.2 µM -33% | [12]; at 3.7 µM -27% | [12]; at 11.0 µM -27% | [12]; at 33.0 µM -23% | [12]; at 100.0 µM 1% | [13]; at 1.2 µM -37% | [13]; at 3.7 µM -41% | [13]; at 11.0 µM -34% | [13]; at 33.0 µM -28% | [13]; at 100.0 µM -21% | [14]; [17] 24% | [14]; [18] 44% | [14]; at 50.0 µM 34.3% | [15]; at 1.2 µM -54% | [15]; at 3.7 µM -45% | [15]; at 11.0 µM -38% | [15]; at 33.0 µM -47% | [15]; at 100.0 µM -44%
active: [8]; [18] 91% | [10]; [18] 76% | [11]; [18] 91%

CN(C)CCN1C(=O)c2cccc3cc([N+](=O)[O-])cc(c23)C1=O
inactive: [1]; at 1.2 µM 22% | [1]; at 3.7 µM 58% | [1]; at 11.0 µM 63% | [2]; at 1.2 µM 16% | [2]; at 3.7 µM 0% | [2]; at 11.0 µM -9% | [2]; at 33.0 µM -4% | [2]; at 100.0 µM 23% | [3]; at 1.2 µM 13% | [3]; at 3.7 µM 25% | [3]; at 11.0 µM 28% | [3]; at 33.0 µM 66% | [4]; at 1.2 µM -11% | [4]; at 3.7 µM -13% | [4]; at 11.0 µM 4% | [4]; at 33.0 µM 5% | [4]; at 100.0 µM 68% | [5]; at 1.2 µM 13% | [5]; at 3.7 µM 35% | [5]; [17] 28% | [5]; at 11.0 µM 52% | [6]; at 1.2 µM -4% | [6]; at 3.7 µM 2% | [6]; [17] 2% | [6]; at 11.0 µM -9% | [6]; at 33.0 µM -6% | [6]; [18] 13% | [6]; at 50.0 µM 7.05% | [6]; at 100.0 µM 48% | [7]; at 1.2 µM 2% | [7]; at 3.7 µM 6% | [7]; at 11.0 µM 12% | [7]; at 33.0 µM -1% | [7]; at 100.0 µM 34% | [8]; [17] 11% | [8]; [18] 51% | [8]; at 50.0 µM -10.9% | [9]; at 1.2 µM 18% | [9]; at 3.7 µM 28% | [9]; at 11.0 µM 41% | [9]; at 33.0 µM 36% | [9]; at 100.0 µM 69% | [10]; [17] 5% | [10]; [18] 38% | [10]; at 50.0 µM -26.2% | [11]; at 1.2 µM -1% | [11]; at 3.7 µM 16% | [11]; [17] -6% | [11]; at 11.0 µM 21% | [11]; at 33.0 µM 18% | [11]; [18] 21% | [11]; at 50.0 µM -4.65% | [11]; at 100.0 µM 47% | [16]; at 1.2 µM -3% | [16]; at 3.7 µM 0% | [16]; at 11.0 µM -1% | [16]; at 33.0 µM 1% | [16]; at 100.0 µM 30% | [12]; at 1.2 µM 14% | [12]; at 3.7 µM 1% | [12]; at 11.0 µM -13% | [12]; at 33.0 µM 0% | [12]; at 100.0 µM 60% | [13]; at 1.2 µM -24% | [13]; at 3.7 µM -2% | [13]; at 11.0 µM 8% | [13]; at 33.0 µM 12% | [13]; at 100.0 µM 61% | [14]; [17] 6% | [14]; [18] 45% | [15]; at 1.2 µM 10% | [15]; at 3.7 µM 16% | [15]; at 11.0 µM 17% | [15]; at 33.0 µM 25%
active: [1]; at 33.0 µM 90% | [1]; at 100.0 µM 93% | [3]; at 100.0 µM 83% | [5]; at 33.0 µM 87% | [5]; [18] 93% | [5]; at 50.0 µM 72.6% | [5]; at 100.0 µM 94% | [15]; at 100.0 µM 80%
